Rows were chosen to be rich in hits. Some 1.2% of all compounds tested hit in one or more screens of this group.
TRPV1 PAM = enhances activation of the human vanilloid receptor TRPV1. Q8NER1. potentiation, % at 8.33 µM. AID 540277. TRPV1-expressing cells, Fluo-8 calcium influx, capsaicin EC20 potentiation. 320,000 compounds, 0.02% hits; in the data active = potentiation above about 80%; inconclusive = between about 30% and that limit
Target sequence (Q8NER1 whole entry, looked up): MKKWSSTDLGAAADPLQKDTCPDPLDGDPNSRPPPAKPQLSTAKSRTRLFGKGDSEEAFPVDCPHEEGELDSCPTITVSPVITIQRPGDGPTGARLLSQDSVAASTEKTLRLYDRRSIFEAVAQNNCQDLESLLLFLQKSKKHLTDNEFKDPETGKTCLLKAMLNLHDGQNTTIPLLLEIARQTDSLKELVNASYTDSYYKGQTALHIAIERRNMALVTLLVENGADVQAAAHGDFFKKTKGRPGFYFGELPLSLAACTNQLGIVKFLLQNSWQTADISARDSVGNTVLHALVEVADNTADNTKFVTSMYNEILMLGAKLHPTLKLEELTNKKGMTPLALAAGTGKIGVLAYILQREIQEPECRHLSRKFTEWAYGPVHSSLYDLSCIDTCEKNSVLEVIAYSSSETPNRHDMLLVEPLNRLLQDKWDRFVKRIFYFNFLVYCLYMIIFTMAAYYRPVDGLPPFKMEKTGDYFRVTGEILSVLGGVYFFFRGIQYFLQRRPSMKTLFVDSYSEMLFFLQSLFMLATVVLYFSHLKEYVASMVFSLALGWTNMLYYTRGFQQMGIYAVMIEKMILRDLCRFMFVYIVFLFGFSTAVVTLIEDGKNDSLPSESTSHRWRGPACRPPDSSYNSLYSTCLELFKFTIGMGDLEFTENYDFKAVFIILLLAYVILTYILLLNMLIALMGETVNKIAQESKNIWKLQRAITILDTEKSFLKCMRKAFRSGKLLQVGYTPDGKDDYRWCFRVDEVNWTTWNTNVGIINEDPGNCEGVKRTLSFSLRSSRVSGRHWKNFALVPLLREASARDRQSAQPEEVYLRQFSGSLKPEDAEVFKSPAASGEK
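Fluo-8 calcium influx in TRPV1-expressing cells, kinetic read (ex 480/em 520 nm). Compound added and read 3 min for agonist activity, followed by capsaicin at EC20 final and 2 min further read for enhancement.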
TRPV1 ag = activates the human vanilloid receptor TRPV1. Q8NER1. TRPV1-expressing cells, Fluo-8 calcium influx, agonist mode. activation, % at 8.33 µM. 320,000 compounds, 0.19% hits. AID 540275; in the data active = activation above about 80%; inconclusive = between about 30% and that limit
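TRPV1-expressing cells were cultured overnight at 35.5C and loaded with Fluo-8 calcium dye for 40 to 90 min at room temperature. After a 10 s baseline, compound was added and calcium influx was read kinetically for 3 min (ex 480/em 520 nm).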
KCNH2 WT inh = KCNH2 (human, wildtype) channel inhibition; Q12809; U2OS, BacMam KCNH2, thallium flux FluxOr; active compounds read low; activity change, % at 1.84 µM; 340,000 compounds, 0.37% hits;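 active = maximum activity change below -70%; inconclusive = maximum activity change between -70% and -50%; inactive = maximum activity change above -50%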
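U2OS cells were transduced with wild-type KCNH2 virus (2.03 x 10^8 / mL) for 4 h at room temperature, then cultured overnight at 37 C. Thallium flux was read with FluxOr dye. Rate constants were normalized to DMSO controls.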
KCNH2 3.1 block = inhibitors of human KCNH2 3.1 potassium channel isoform; activity change, % (tested at about 1.8 µM); AID 720553; U2OS KCNH2 3.1, thallium flux FluxOr; active compounds read low; 340,000 compounds, 0.95% hits;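 active = maximum activity change below -70%; inconclusive = maximum activity change from -70% to -50%; inactive = maximum activity change above -50%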;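 also: thallium influx rate constant from kinetic fluorescence after stimulation buffer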
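Thallium flux read-out: FluxOr dye with Red40 quencher in HBSS/HEPES, 45 min at RT. Rate constants from kinetic reads were normalized to positive and negative DMSO controls. Cells: U2OS virally expressing the 3.1 isoform.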
Hits are given with their value; 0 = inactive; ? = inconclusive; - = no result given.

SMILES	TRPV1 PAM	TRPV1 ag	KCNH2 WT inh	KCNH2 3.1 block
COc1ccc(CC(O)CC2c3c(cc4c(c3OC)OCO4)CCN2C)cc1 (stereo unspecified)	0	0	0	-97.0
Cc1ccccc1CS(=O)(=O)Cc1ccc(C(=O)NCCc2ccccc2)o1	0	0	0	-71.1
COc1ccc(C(=O)N2CCC3(CC2)NCCc2[nH]cnc23)cc1	0	0	-	-83.9
Cc1ccc(S(=O)(=O)N(C)c2ccc3ccccc3c2)cc1	0	0	0	-147.9
CCn1cc(CN2CCCC(CNS(=O)(=O)c3ccc(OC)cc3)C2)cn1 (stereo unspecified)	0	0	0	-
COc1ccc(C2NCCC3(O)CCCCC23)c(OC)c1OC (stereo unspecified)	0	0	-296	0
COn1c(-c2ccccc2)nc2ccc(Cl)cc21	0	0	0	-94
Cn1cc(CNCc2ccccc2OCC(O)CN2CCc3ccccc3C2)cn1 (stereo unspecified)	0	0	0	0
O=C1CCCCN1CCC(=O)N1CCCC(Nc2ccccc2)C1 (stereo unspecified)	0	0	0	0
CCC(C)Sc1cc(-c2nc3cc(C)ccn3c2NC2CCCCC2)ccc1OC (stereo unspecified)	-	-	0	0
CN1c2ccccc2C(O)=C(C(=S)Nc2ccccc2)S1(=O)=O	0	0	0	0
Cc1ccc2nc(CCc3nc4ccc(C)cc4[nH]3)[nH]c2c1	0	?	0	0
CCN(CC)c1ccc(N=Nc2nn(C)c(C)c2[N+](=O)[O-])cc1	0	0	-124.9	0
Cc1ccc(CN2[C@@H](c3ccccc3)COCCS2(=O)=O)cc1	0	0	0	0
CCc1noc(C)c1C(=O)NCCN1C(=O)S/C(=C\c2ccccc2F)C1=O	-	-	0	-76.6
CS(=O)(=O)N1CCN(c2ccnc3cc(Cl)ccc23)CC1	0	0	0	0
COc1ccccc1C1Nc2ccccc2NC2=C1C(=O)CC(C)(C)C2 (stereo unspecified)	0	0	-129.1	-193.9
CC(=O)c1c(OCC(=O)O)ccc2c(C)cc(=O)oc12	0	0	0	-117
COc1cccc(-c2cc(C(=O)N3CCc4ccccc4C3)[nH]n2)c1	0	0	-301.6	0
OCCOc1cccc(CN2CCC(CO)(CCOc3ccccc3)CC2)c1	0	0	-	0
Cn1c(SC(C(=O)Nc2ccc(F)cc2)c2ccccc2)nc2ccccc21 (stereo unspecified)	0	85	0	-82
COCCN(C(=O)COC(=O)c1ccc(Br)o1)c1c(N)n(Cc2ccccc2)c(=O)[nH]c1=O	-	-	0	0
O=C(/C=C/c1ccc([N+](=O)[O-])cc1)Nc1cccc(S(=O)(=O)NC2=NCCCCC2)c1	-	-	0	0
CCN(CC(=O)Nc1ccccc1OC)CC(=O)Nc1c(Cl)ccc(C)c1Cl	0	0	0	0
Cc1cc(C)n2nc(SCc3ccccc3F)nc2n1	0	0	0	0
SMILES	TRPV1 PAM	TRPV1 ag	KCNH2 WT inh	KCNH2 3.1 block
O=C(Nc1nnc(C2CC2)s1)c1cc([N+](=O)[O-])ccc1N1CCCCC1	0	0	0	0
Cc1[nH]c(=O)c(C(=O)/C=C/c2ccccc2F)c2c1CCCC2	0	0	0	-
CCOc1ccc(CN2CCN(Cc3cc4c(cc3Cl)OCO4)CC2CCO)cc1 (stereo unspecified)	0	?	-110.7	-119.2
Nc1cc2[nH]c(=O)c3ccccc3c2cc1[N+](=O)[O-]	-	-	0	-
CCN(CC)CCCN(C(=O)c1ccco1)c1nc(-c2ccc(C)cc2)cs1	0	0	0	-94
COc1ccc(/C=C/C(=O)OCC(=O)NCc2ccccc2)cc1OC	0	0	0	0
COC(=O)c1ccc(OCC2c3cc(OC)c(OC)cc3CCN2C(=O)c2ccco2)cc1 (stereo unspecified)	0	0	0	-173.3
CCOC(=O)C1(CCOc2ccccc2)CCN(Cc2ccc(OC)c(O)c2)CC1	?	0	-77	-112
CCOC(=O)C1CCN(C(=O)c2ccc3c(=O)n4nc(Nc5cc(C)ccc5C)sc4nc3c2)CC1	0	0	0	0
COc1ccc(Br)cc1CN(C)CC(O)COc1ccc(Br)cc1 (stereo unspecified)	0	0	0	-74.7
CN(C)S(=O)(=O)Nc1cccc(Br)c1	0	0	-126	0
CNc1nc(NC#N)nc(SC)n1	0	0	0	0
COc1cc(CNCCc2c[nH]c3ccccc23)ccc1OCc1ccc(F)cc1	0	0	0	-88
COc1ccc(OCC(=O)Nc2c(C(=O)N(CCN(C)C)Cc3ccco3)oc3ccccc23)cc1	0	0	?	-111
CCOC(=O)C=Nc1c(N)n(C)c(=O)n(C)c1=O	0	0	0	-92
CC(=O)Nc1ccc(CCNC(=O)c2ccc3ccccc3c2O)cc1	-	-	0	0
COc1cc(OC)c(-c2c3cc(O)c(=O)cc-3oc3cc(O)c(O)cc23)cc1OC	0	104	0	0
CCOC(=O)c1csc(NC(=O)CSc2nnnn2-c2ccc3c(c2)OCCO3)n1	0	0	-118	0
CCOC(=O)N1CCN(Cc2nc(N)nc(Nc3ccc(OC)cc3)n2)CC1	0	0	0	0
CCC(C)Sc1ccc(-c2nc3ccc(C)cn3c2NCc2ccccc2)cc1OC (stereo unspecified)	0	88.4	0	0
O=C(N/N=C/c1ccsc1)c1ccccn1	0	0	0	0
CCOCCCNC(=O)CN1C(=O)CSc2cc(S(=O)(=O)N3CCCCCC3)ccc21	0	0	0	0
COc1ccc(OCC(=O)N2CCCC(Nc3ccc(C)c(C)c3)C2)cc1 (stereo unspecified)	-	-	0	-87
COc1cc(C)c(CN2CCN(CC(=O)Nc3ccccc3C(=O)NC3CC3)CC2)cc1OC	0	0	-82.6	-106.6
CCc1cc(C(=O)NC2CCCc3c2cnn3-c2ccc(F)cc2F)no1 (stereo unspecified)	-	-	0	0
SMILES	TRPV1 PAM	TRPV1 ag	KCNH2 WT inh	KCNH2 3.1 block
COc1nc(OC)nc(N2CCC(C(=O)NCc3ccco3)CC2)n1	0	0	0	0
Cn1c(-c2ccc3c(c2)OCO3)cnc1N	0	0	0	-75
O=C(Nc1cccc(C(=O)N2CCOCC2)c1)C1CCCC1	-	-	0	-
CCCNC(=O)c1ccc(N2CCC3(CC2)CC(c2cccc(Br)c2)=NO3)c(NC(=O)c2cccc(OC)c2)c1	0	0	0	-72
CC1(C)Oc2ccc3ccc(=O)oc3c2C(N2CCCCC2)C1O (stereo unspecified)	0	0	0	0
CC(/C=N/NC(=O)c1ccc(Br)cc1)=C\c1ccccc1	0	0	0	?
